Results on 45 compounds are retold here after publication PMC4552634, “A New Set of Chemical Starting Points with Plasmodium falciparum Transmission-Blocking Potential for Antimalarial Drug Discovery” (PLoS ONE, 2015).

SMILES strings stand for the structures. Among all 13,000 compounds or so, about 3,200 (25%) showed an effect of 50% or more. The list shows a part of the results.

The test system of this assay is P. falciparum stage V gametocytes. Also noted: BacTiter-Glo ATP luminescence viability of purified stage V gametocytes in 384-well plates, per cent inhibition versus DMSO. As to conditions: 48 h, 5 µM; inhibitor.
As to `N#Cc1ccc(N2CCN(Cc3ccc(-c4ccc(-c5nc6cc(C(F)(F)F)ccc6[nH]5)cc4)cc3)CC2)nc1.O=C(O)C(F)(F)F` [TCMDC-133113], the “% Inhibition” value came out at -14.21%.
The result for `O=C(NCCNc1ccnc(Nc2ccc(F)cc2)n1)Nc1ccccc1F` [TCMDC-133640] reads -0.7257%; that for `CC(CN(C)C)C(=O)Nc1ccc(-c2cccc(-c3nc4ccc(C(F)(F)F)cc4[nH]3)c2)cc1` (stereo not drawn) [TCMDC-137109], -30.4%; that for `CCCC(CNCc1cccc(OCC)c1)CNc1cc(=O)c2ccccc2[nH]1` (stereo not drawn) [TCMDC-139432], 35.2%.
Consider `Cn1cc(C(=O)Nc2cccc(-c3cccc(-c4nc5ccc(F)cc5[nH]4)c3)c2)n(C)c1=O` [TCMDC-137136], for which the “% Inhibition” value was -0.01557%.
As for `CC[C@H]1CN2CC[C@@H]1C[C@H]2[C@H](O)c1cc(-c2cccnc2)nc2ccc(OC)cc12` [TCMDC-141335], the “% Inhibition” value is on record as -21.27%.
`Cn1ccnc1CNC(=O)c1ccc(-c2cccc(-c3nc4cc(F)ccc4[nH]3)c2)cc1` [TCMDC-132354]: the “% Inhibition” value is -5.334%.
Take `COc1ccc(OCCCN2CCCCC2)cc1S(=O)(=O)c1ccc(OCc2ccc(C(F)(F)F)cc2)cc1` [TCMDC-132410]: the “% Inhibition” value was 92.2%.
Turning to `O=C(Nc1cccc(N2CCC(NCc3cnn(-c4cccc(F)c4)c3)CC2)c1)c1ccncc1` [TCMDC-124666], the “% Inhibition” value is listed as 1.522%.
The result for `CCNc1cc(C(=O)N[C@@H](Cc2ccccc2)[C@H](O)CNC2(CC)CCCCC2)cc(N2CCCCS2(=O)=O)c1` [TCMDC-135209] reads 82.14%; that for `Cc1ccccc1C1CCN(C2CCC(NC(=O)/C=C/c3c(F)ccc(F)c3F)CC2)CC1` (stereo not drawn) [TCMDC-133512], -94.66%; that for `CCCCc1cc(Cc2cnc(N)nc2N)cc(OC)c1OC` [TCMDC-137876], -18.26%.
In the case of `CN1CCN(CCNc2c3ccccc3nc3ccc4ccccc4c23)CC1` [TCMDC-137724], the “% Inhibition” value is listed as 54.46%.
For the compound `CC(C)OC(=O)c1ccc(NC(=O)N[C@@H](Cc2ccc(O)cc2)C(=O)NC2CC3CCC(C2)N3Cc2ccccc2)cc1` (stereo partly drawn) [TCMDC-136164], the “% Inhibition” value is reported as 71.31%.
The result for `Cc1cc(I)ccc1Nc1nc2nonc2nc1Nc1ccc(I)cc1C` [TCMDC-124083] reads 56.47%; that for `COc1ccc2nccc(N3C[C@H]4C[C@@H]3CN4CCNCc3ccc4c(n3)NC(=O)CS4)c2n1` [TCMDC-134685], 4.783%; that for `CCOc1ncccc1CN1CCC(N2CCc3cc(NC(=O)c4cc(C)on4)ccc32)C1` (stereo not drawn) [TCMDC-135086], -27.43%.
Turning to `CCN(CC)CCCC(C)Nc1c2ccccc2nc2ccc3ccccc3c12` (stereo not drawn) [TCMDC-137518], the “% Inhibition” value is 45.6%.
For `Cc1[nH]c(C)c([N+](=O)[O-])c(=O)c1-c1ccc(Oc2ccc(OC(F)(F)F)cc2)cc1` [TCMDC-135555], the “% Inhibition” value turned out to be -1.899%.
The value for `NC1CCN(Cc2ccc(-c3cccc(-c4nc5ccc(F)cc5[nH]4)c3)cc2)C1` (stereo not drawn) [TCMDC-133838] was 61.76%; that for `Cc1cc(N[C@@H](Cc2ccccc2)C(=O)NCCOc2ccccc2)nc(NCCc2ccccn2)n1` [TCMDC-134748] was 75.62%.
The value for `Nc1ccc(-c2nc3cc(C4=N[C@H]5CCCC[C@H]5N4)ccc3o2)cc1[N+](=O)[O-]` [TCMDC-137253] was 108.2%; that for `Cc1cc(N2CCCC2)nc(Nc2ccc(NC(=O)Nc3ccccc3)cc2)n1` [TCMDC-124705] was -12.69%.
In the case of `CC(=O)Oc1cc(OCc2ccccc2)c(OC(C)=O)c(OCc2ccccc2)c1` [TCMDC-123938], the “% Inhibition” value is -24.96%.
The result for `CO/C(=C\C=C\c1cc2cc(Cl)c(Cl)cc2[nH]1)C(=O)NCCCN1CCN(c2cccc(OCC(=O)Nc3cccc(C(=O)c4ccccc4)c3)c2)CC1` [TCMDC-139411] reads 32.5%; that for `O=C(N[C@@H](CC1CCCCC1)C(=O)NC1CCCc2ccccc21)c1ccc(O)c(-c2cccc(C(F)(F)F)c2)c1` (stereo partly drawn) [TCMDC-140821], 14.55%; that for `CC(=O)Nc1ccc(CN(Cc2ccc(F)cc2)Cc2cccc(Oc3ccccc3)c2)cc1` [TCMDC-140033], -16.62%.
The value for `CCC(CC)n1c(COC)cc2c3c(N)nc(N)nc3ccc21` [TCMDC-137313] was -40.93%; that for `Nc1cc(-c2ccc(Br)cc2O)nc2ccccc12` [TCMDC-138932] was 61.65%.
Turning to `O=C(Nc1ccc(Cl)c(-c2nc3ccccc3[nH]2)c1)c1ccc(-c2ccc(Cl)cc2)o1` [TCMDC-125599], the “% Inhibition” value was -11.96%.
On to `CC(=O)NC(c1cccs1)c1cc(Cl)c2cccnc2c1O` (stereo not drawn) [TCMDC-125548], for which the “% Inhibition” value was 90.83%.
The value for `Cc1ccc(CN2CCN(Cc3cccc(NC(=O)c4ccc5ccccc5c4)c3)CC2)cc1C` [TCMDC-141887] was -29.11%.
The value for `CCOc1cc(C)c(C2CCN(CCCCNC(=O)c3ccc(NC(=O)c4ccc(Cl)cc4)cc3)CC2)cc1C` [TCMDC-138282] was 41.56%; that for `CC(CCc1ccccc1)NCC(O)c1cccc(C(F)(F)F)c1` (stereo not drawn) [TCMDC-131247] was 18.39%.
The result for `COc1ccc(CN2CCCN(Cc3cccc(C(=O)Nc4ccc(C(C)(C)C)cc4)c3)CC2)cc1` [TCMDC-135986] reads 5.589%; that for `c1ccc2nc(NCCCCCCCCNc3ccc4ccccc4n3)ccc2c1` [TCMDC-137745], 26.97%; that for `CC(CN)OCn1cnc2c(N)ncnc21` (stereo not drawn) [TCMDC-137691], 4.807%.
Take `CCOC(=O)NC1=NC(C)(C)N(OCc2cccc3c2ccc2ccccc23)C(NC(=O)OCC)=N1` [TCMDC-131339]: the “% Inhibition” value stood at 9.295%.
The value for `CCN(CC)CCCC(C)Nc1cc(C=Cc2ccc([N+](=O)[O-])cc2)nc2ccc(OC)cc12.O=P(O)(O)O` (stereo not drawn) [TCMDC-124247] was 98.87%.
The result for `CN(C)c1ccc(CN2CCC(CNC(=O)c3cc(-c4cccc(C(F)(F)F)c4)cs3)C2)cc1` (stereo not drawn) [TCMDC-134452] reads 29.06%; that for `Cc1cc(N[C@@H](CC(C)C)C(=O)Nc2ccccc2)nc(NCCc2ccc(F)cc2)n1` [TCMDC-134797], 10.71%.
The value for `Cc1ccc(-c2cc(C(=O)Nc3ccc(S(=O)(=O)N(C)Cc4ccccc4)cc3)[nH]n2)c(O)c1` [TCMDC-125181] was -25.99%; that for `Nc1nnc(-c2ccc(Cl)c(Br)c2)c(N)n1` [TCMDC-137285] was -16.33%; that for `Cc1cc(N2CCN(C3CCCCC3)CC2)nc2cccc(O)c12` [TCMDC-124411] was 54.36%.
For `CC(CNCc1cn(Cc2cc(Br)cc(Br)c2)c2ccccc12)CNc1cc(=O)c2ccccc2[nH]1` (stereo not drawn) [TCMDC-140681], the “% Inhibition” value was determined as 91.88%.

As usually defined, the % Inhibition is the change of the read-out against control, counted positive when it falls.
